In all, about 9,900 sequences were measured (“r (bound/input frequency ratio)”: median about 0.7, highest 2% from about 6.5 on). The entries come from a sample that favours the highest values as a whole.
B1: ENSMUSG00000031028.612|Tub|38:42 (ssRNA)
RNA: GGGAGUUCUACAGUCCGACGAUCGCUUCGAUAUCCGCAUGCUAUGAGCAGCUAGAGCAUUUGAGCAACCCAUGUAAUCUUACACAUUCCCUCCCUGUAAGAAGGCCUGUCAGAGCUUGCUGUAGGAGUUAGGGUAAAUGAAAGUUAGUCCUGGCUCUCAUCACCACCUUUCCUAGCUCAUCACUGUGCCUUCUUUCUUCCCUAAGAAAGACAAUGCACCCCUCUCUUCUGUUCUCCUGCCCCUUCGCCCCCACUGAGGUCCAGGUAGAGCAGAUGAGGCUGAAAUGUAGAGUGUUCUAUAGAGCUCUUGCGGUCGCACUAGUGUGGAAUUCUCGGGUGUCAAGG
B2: ENSMUSG00000043670.77|Diras1|85:90 (ssRNA)
RNA: GGGAGUUCUACAGUCCGACGAUCGCUUCGAUAUCCGCAUGCUAGGAUCUGAAAACAGGGACCUGGCUAAGGAACUGCUCAUCCCAGUCAGGCCCAGAGAGGUUACCUUGCCUCUCCAUCUCUGUCCCACACACCCCAGCCAUGCCCACUGUCCCUGUCCCUCACAUUCUAUCACUGUGACCUCUGGGGAGUGCCCAUUGACCUCAUCUUCCUUCACUAAUAUCUUAUUUCUUUCACCUGAUCCUGUCCUUUCCCCGUGACCUCUGACCUGUGGCCUUCCCUGGGUCCAGAACACCCCUGUCCUCUCUUGCGGUCGCACUAGUGUGGAAUUCUCGGGUGUCAAGG
B3: ENSMUSG00000090935.47|Synj2bp (ssRNA)
RNA: GGGAGUUCUACAGUCCGACGAUCGCUUCGAUAUCCGCAUGCUAGCGGGAUGUGCUGUGUCCCUGAGAGUACAGCACAGGGUAGGUAUUACCUGCACCUGGAUAUGGGACAGUAGGCUUUUACACUGUUCUUGUGAAUAGGUUUGUAAGCUUCAAAGUCUGCUUUACUUUAUCUUCUGUUAUGAUUGCCUUUGUCAGCAUAGGCAGGAGUCCUUUAGGAUUUCUGCCUAUCAGUAAAAGAAGUAUGUAACCCAAGUUCUACCUUCAGUGGAUUAAAGUUUCAUUAAGUGAAAAUGGAAAGAAAGCUCUUGCGGUCGCACUAGUGUGGAAUUCUCGGGUGUCAAGG
B4: ENSMUSG00000058297.314|Spock2 (ssRNA)
RNA: GGGAGUUCUACAGUCCGACGAUCGCUUCGAUAUCCGCAUGCUAGCUGAGGCUUCCAGGACAAAGCCCCAGUCUGGCUCUCCCCCAGCCUCUCAGGGGCACUGGCUGGUCACAUCCACUGAGUAUUGAUCGGUUGGACUUUAGGGAAGAGCCUCCUCCUUCCCAUUCCUUUCUGCCACCCUGGAAUGGCCACCUUAAUCGUCAUCUCCUCGGGGGGAAUACGGAAAUGUCACCAAGCUCCAUAAAGUGCUUCUCAUUCCACGACACAGUUCUGACUCUCCGGGUGACUGUCACCUGCUCCCAUCCUCUUGCGGUCGCACUAGUGUGGAAUUCUCGGGUGUCAAGG
B5: ENSMUSG00000031028.648|Tub (ssRNA)
RNA: GGGAGUUCUACAGUCCGACGAUCGCUUCGAUAUCCGCAUGCUACCAGGUAGAGCAGAUGAGGCUGAAAUGUAGAGUGUUCUAUAGAGCAUCUCAGUAGCAUAGAAGGAGAAGCCCAGCUCCAACCUCCUGGACCCCAUACUGGUGACCAGCUUGGUGAGGACAGGCAAAAUUUCUCUAGCUGAGAGCACACUUAGCCAGUUUUCACGCCUAGAACAUAUAUGUCGAUUUGCACAUGAUUGUCUUUUCCUAUUUUGGAGUGGUCAGACAUUUUAUUUUUGUUCAAAAUUAUCUGGAGUUUUAGACUCUUGCGGUCGCACUAGUGUGGAAUUCUCGGGUGUCAAGG
B6: ENSMUSG00000032194.138|Kank2 (ssRNA)
RNA: GGGAGUUCUACAGUCCGACGAUCGCUUCGAUAUCCGCAUGCUAUGACUUGGAAAUGACCAACUUACAAGAAGUUAUGCUGACCUCCCUGUUCCCCACGGGGAGUGCUUGGCAGAGGAGACUACUUCUAGAAAUACUUUCAGACCUACAGACAAAAAAGAAAAAAGGCCAUUCCGGAGUGACUCCCAGCAUCACAGCCCAGAACCUCCUCCUCAAAGGAGAGUAAACAGAGACUGUGAUACUGACCAAGUACAGGCGCUCGCUAUGAAGCCCAUAUGUUCCUGAUUAAGAGCUGGCUGGCCUCACUCUUGCGGUCGCACUAGUGUGGAAUUCUCGGGUGUCAAGG
B7: ENSMUSG00000061578.1543|Ksr2 (ssRNA)
RNA: GGGAGUUCUACAGUCCGACGAUCGCUUCGAUAUCCGCAUGCUACACUAUGUAUAUUUGUAUAGAUCAUUUAUAAAGUUUUCUACACUUCUCAAAAAAAAAAAUAUUUCUAACCUUGGCUGUUGGACAGUCUGUGAGCCUGUGAGCCGGCAAGCCUGUUGUUUCUUGUGUUUAGUGCAAUGUUAGUGAGAAUCCAGUGUCUGAGUUAUUAAUGCCAAUAAAGAAUUUGAGAAUUACUGCAUCCGCUGCUGUCACUCCAGGUCAGAACUCUGCUGUUGUCUGUUGGAUGGAAGGAAGCUCCAGAGCUCUUGCGGUCGCACUAGUGUGGAAUUCUCGGGUGUCAAGG
B8: ENSMUSG00000058297.244|Spock2 (ssRNA)
RNA: GGGAGUUCUACAGUCCGACGAUCGCUUCGAUAUCCGCAUGCUAUGAGCAGCUAGGCCCUGAUGCCAUGCCUCAGCACGCCCUCAGACCUCCAGGCCGGGUGGAAGGGGCUUUUACCCAGAUGUCCUGUGGGGUUUUGUGUGUCUAUUGCUCCCCACUUCCCCCUCUCAAAGGAAAUUUCCUUGAUAUAUUUGAUGAAGAAUUCCUUACCUGGGCCUCUGAUACCCUUUGGUACGCGUACGUGUGUGUGGCGCGUAUACGUGUGUGUGUGUGUGUGUGUGUGUGUGUGUGUGUGUGUGUGUGAGCUCUUGCGGUCGCACUAGUGUGGAAUUCUCGGGUGUCAAGG
B9: ENSMUSG00000058297.240|Spock2 (ssRNA)
RNA: GGGAGUUCUACAGUCCGACGAUCGCUUCGAUAUCCGCAUGCUAUGUAUCUAUCAGAGGGGACCACACUGAGCAGCUAGGCCCUGAUGCCAUGCCUCAGCACGCCCUCAGACCUCCAGGCCGGGUGGAAGGGGCUUUUACCCAGAUGUCCUGUGGGGUUUUGUGUGUCUAUUGCUCCCCACUUCCCCCUCUCAAAGGAAAUUUCCUUGAUAUAUUUGAUGAAGAAUUCCUUACCUGGGCCUCUGAUACCCUUUGGUACGCGUACGUGUGUGUGGCGCGUAUACGUGUGUGUGUGUGUGUGUGUGCUCUUGCGGUCGCACUAGUGUGGAAUUCUCGGGUGUCAAGG
B10: ENSMUSG00000058297.243|Spock2 (ssRNA)
RNA: GGGAGUUCUACAGUCCGACGAUCGCUUCGAUAUCCGCAUGCUACCACACUGAGCAGCUAGGCCCUGAUGCCAUGCCUCAGCACGCCCUCAGACCUCCAGGCCGGGUGGAAGGGGCUUUUACCCAGAUGUCCUGUGGGGUUUUGUGUGUCUAUUGCUCCCCACUUCCCCCUCUCAAAGGAAAUUUCCUUGAUAUAUUUGAUGAAGAAUUCCUUACCUGGGCCUCUGAUACCCUUUGGUACGCGUACGUGUGUGUGGCGCGUAUACGUGUGUGUGUGUGUGUGUGUGUGUGUGUGUGUGUGUGUGCUCUUGCGGUCGCACUAGUGUGGAAUUCUCGGGUGUCAAGG
B11: ENSMUSG00000058297.239|Spock2 (ssRNA)
RNA: GGGAGUUCUACAGUCCGACGAUCGCUUCGAUAUCCGCAUGCUAGAACGGUGUAUCUAUCAGAGGGGACCACACUGAGCAGCUAGGCCCUGAUGCCAUGCCUCAGCACGCCCUCAGACCUCCAGGCCGGGUGGAAGGGGCUUUUACCCAGAUGUCCUGUGGGGUUUUGUGUGUCUAUUGCUCCCCACUUCCCCCUCUCAAAGGAAAUUUCCUUGAUAUAUUUGAUGAAGAAUUCCUUACCUGGGCCUCUGAUACCCUUUGGUACGCGUACGUGUGUGUGGCGCGUAUACGUGUGUGUGUGUGUGCUCUUGCGGUCGCACUAGUGUGGAAUUCUCGGGUGUCAAGG
B12: ENSMUSG00000058297.242|Spock2|105:111;209:217;228:260 (ssRNA)
RNA: GGGAGUUCUACAGUCCGACGAUCGCUUCGAUAUCCGCAUGCUAAGGGGACCACACUGAGCAGCUAGGCCCUGAUGCCAUGCCUCAGCACGCCCUCAGACCUCCAGGCCGGGUGGAAGGGGCUUUUACCCAGAUGUCCUGUGGGGUUUACACACACUAUUGCUCCCCACUUCCCCCUCUCAAAGGAAAUUUCCUUGAUAUAUUUGAUGAAGAAUUCCUUACCUGGGCCUCUGAUACCCUUUGGUACGCGUACCACACACACGCGCGUAUACCACACACACACACACACACACACACACACACACCUCUUGCGGUCGCACUAGUGUGGAAUUCUCGGGUGUCAAGG
B13: ENSMUSG00000058297.242|Spock2 (ssRNA)
RNA: GGGAGUUCUACAGUCCGACGAUCGCUUCGAUAUCCGCAUGCUAAGGGGACCACACUGAGCAGCUAGGCCCUGAUGCCAUGCCUCAGCACGCCCUCAGACCUCCAGGCCGGGUGGAAGGGGCUUUUACCCAGAUGUCCUGUGGGGUUUUGUGUGUCUAUUGCUCCCCACUUCCCCCUCUCAAAGGAAAUUUCCUUGAUAUAUUUGAUGAAGAAUUCCUUACCUGGGCCUCUGAUACCCUUUGGUACGCGUACGUGUGUGUGGCGCGUAUACGUGUGUGUGUGUGUGUGUGUGUGUGUGUGUGUGCUCUUGCGGUCGCACUAGUGUGGAAUUCUCGGGUGUCAAGG
B14: ENSMUSG00000058297.245|Spock2 (ssRNA)
RNA: GGGAGUUCUACAGUCCGACGAUCGCUUCGAUAUCCGCAUGCUAGCUAGGCCCUGAUGCCAUGCCUCAGCACGCCCUCAGACCUCCAGGCCGGGUGGAAGGGGCUUUUACCCAGAUGUCCUGUGGGGUUUUGUGUGUCUAUUGCUCCCCACUUCCCCCUCUCAAAGGAAAUUUCCUUGAUAUAUUUGAUGAAGAAUUCCUUACCUGGGCCUCUGAUACCCUUUGGUACGCGUACGUGUGUGUGGCGCGUAUACGUGUGUGUGUGUGUGUGUGUGUGUGUGUGUGUGUGUGUGUGUGAGAGAGAGCUCUUGCGGUCGCACUAGUGUGGAAUUCUCGGGUGUCAAGG
B15: ENSMUSG00000058297.241|Spock2 (ssRNA)
RNA: GGGAGUUCUACAGUCCGACGAUCGCUUCGAUAUCCGCAUGCUAUAUCAGAGGGGACCACACUGAGCAGCUAGGCCCUGAUGCCAUGCCUCAGCACGCCCUCAGACCUCCAGGCCGGGUGGAAGGGGCUUUUACCCAGAUGUCCUGUGGGGUUUUGUGUGUCUAUUGCUCCCCACUUCCCCCUCUCAAAGGAAAUUUCCUUGAUAUAUUUGAUGAAGAAUUCCUUACCUGGGCCUCUGAUACCCUUUGGUACGCGUACGUGUGUGUGGCGCGUAUACGUGUGUGUGUGUGUGUGUGUGUGUGUGCUCUUGCGGUCGCACUAGUGUGGAAUUCUCGGGUGUCAAGG
B16: ENSMUSG00000058297.246|Spock2 (ssRNA)
RNA: GGGAGUUCUACAGUCCGACGAUCGCUUCGAUAUCCGCAUGCUACCCUGAUGCCAUGCCUCAGCACGCCCUCAGACCUCCAGGCCGGGUGGAAGGGGCUUUUACCCAGAUGUCCUGUGGGGUUUUGUGUGUCUAUUGCUCCCCACUUCCCCCUCUCAAAGGAAAUUUCCUUGAUAUAUUUGAUGAAGAAUUCCUUACCUGGGCCUCUGAUACCCUUUGGUACGCGUACGUGUGUGUGGCGCGUAUACGUGUGUGUGUGUGUGUGUGUGUGUGUGUGUGUGUGUGUGUGUGAGAGAGAGAGAGAGCUCUUGCGGUCGCACUAGUGUGGAAUUCUCGGGUGUCAAGG

What follows are binders tested against TDP-43 (Homo sapiens, UniProt Q13148 1-414) (assay: RNA Bind-n-Seq with designed 260-mer pool; 25 mM Tris-HCl, 150 mM KCl, 3 mM MgCl2, BSA (printed 500 mg/mL), 20 units/mL SUPERase IN; pH not stated; 500 nM RNA pool, 1 h, 4 C; TDP-43 5, 50, 500 nM; high values mean tight binding). Conditions: protein: recombinant; tags: SBP (GST cleaved off with PreScission; pGEX-GST-SBP).
TDP-43, sequence (Q13148 whole entry): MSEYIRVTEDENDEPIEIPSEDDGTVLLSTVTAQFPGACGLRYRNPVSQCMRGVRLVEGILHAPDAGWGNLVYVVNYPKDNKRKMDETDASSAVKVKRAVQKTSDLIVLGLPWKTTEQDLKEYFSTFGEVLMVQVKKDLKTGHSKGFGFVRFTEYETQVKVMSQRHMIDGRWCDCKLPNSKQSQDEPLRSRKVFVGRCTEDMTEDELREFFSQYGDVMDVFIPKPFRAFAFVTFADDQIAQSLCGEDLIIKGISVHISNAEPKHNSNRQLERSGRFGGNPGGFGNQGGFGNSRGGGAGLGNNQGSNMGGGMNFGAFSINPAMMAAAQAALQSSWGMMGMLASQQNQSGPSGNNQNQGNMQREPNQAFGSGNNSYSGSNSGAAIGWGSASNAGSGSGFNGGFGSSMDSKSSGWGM
Outline: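 In 25 mM Tris-HCl, 150 mM KCl, 3 mM MgCl2, BSA and SUPERase IN, 500 nM of an in vitro-transcribed 260-nt 3′ UTR oligo pool was incubated for 1 h at 4 °C with SBP-tagged TDP-43 (5, 50 or 500 nM) captured on streptavidin beads. RNA remaining after washes was biotin-eluted, reverse transcribed, PCR-amplified and sequenced. Binding, R, is the bound-sample abundance of each oligo, normalized to mapped reads, divided by its abundance in input. Each duplicate used a separate, independent protein batch.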

Binder | binding signal
B1 | 1.48 R (bound/input frequency ratio)
B2 | 2.44 R (bound/input frequency ratio)
B3 | 1.42 R (bound/input frequency ratio)
B4 | 1.1 R (bound/input frequency ratio)
B5 | 0.252 R (bound/input frequency ratio)
B6 | 0.253 R (bound/input frequency ratio)
B7 | 0.902 R (bound/input frequency ratio)
B8 | 3.2 R (bound/input frequency ratio)
B9 | 5.45 R (bound/input frequency ratio)
B10 | 6.55 R (bound/input frequency ratio)
B11 | 3.69 R (bound/input frequency ratio)
B12 | 4.83 R (bound/input frequency ratio)
B13 | 6.94 R (bound/input frequency ratio)
B14 | 9.24 R (bound/input frequency ratio)
B15 | 6.46 R (bound/input frequency ratio)
B16 | 2.94 R (bound/input frequency ratio)

Reference: publication PMC12864922, “TDP-43 directly inhibits mRNA accumulation in neurites through modulation of mRNA stability”
